Values joined by “and” are separate entries in the source; they are usually repeats but may differ in a detail not shown here. Identical values can stand only once. Active and inactive are the calls of the source. Unless noted, how the calls were made is not given here.
Legend:
[1] = system: Wnt5a (protein binding on small-molecule microarray); assay: Wnt5a binders on small-molecule microarray, primary screen, biophysical, 635/667 nm fluorescence (AID 1142); settings: 635 nm fluorescence, higher = more signal;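 further: fluorescence read at 667 nm with signal to noise per printed feature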
[2] = cell viability in Huh7 cells, primary screen, cytotoxicity control for HCV replication inhibitor project, CellTiter-Glo luminescence, basal, 48 h (AID 1143); settings: Huh7 HCV replicon, higher = more signal, called active from +8 up or from −8 down;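 further: Huh7 hepatoma cells carrying a hepatitis C replication reporter with no stimulus; test concentration not given here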
[3] = P. aeruginosa biofilm formation inhibitors, primary screen, PAO1 strain, BacTiter-Glo luminescence, LB-PBS (AID 1144); settings: 12 h, higher = more signal
[4] = CREB reporter modulators without forskolin, primary screen, cell-based, PC12, CRE-LacZ reporter, unstimulated (AID 1145); settings: no forskolin, luminescence, 4.5 h, higher = more signal, called active from +8 up or from −8 down
[5] = CREB reporter modulators under forskolin, primary screen, cell-based, PC12, CRE-LacZ reporter, forskolin-stimulated (AID 1146); settings: luminescence, 4.5 h, higher = more signal, called active from +8 up or from −8 down;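 further: PC12 cells with 6xCRE LacZ reporter stimulated by forskolin 10 µM; beta-galactosidase reporter signal reflecting CREB driven transcription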
[6] = biological target: Streptavidin (Streptomyces avidinii) (UniProt P22629); assay: streptavidin binders on small-molecule microarray, primary screen, artefact control for SMM compound annotation, biophysical, 635/667 nm fluorescence (AID 1147); settings: streptavidin binding, higher = more signal;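 further: signal reflects streptavidin binding to arrayed compounds as a control protein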
[7] = small-molecule binders of probe aInhba, primary screen, biochemical, small-molecule microarray, 635/667 nm fluorescence (AID 1148); settings: higher = more signal;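 further: score merges 667nm spot fluorescence with signal-to-noise for antibody binding to printed compounds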
Torsin-1A (Homo sapiens) [8] = biological target: Torsin-1A (Homo sapiens) (UniProt O14656); assay: torsin A binders from cell lysate, primary screen, small-molecule microarray, wild-type, 635/667 nm (AID 1149); settings: COS7 hTOR1A-WT lysate, 635 nm fluorescence, higher = more signal
Torsin-1A (Homo sapiens) [9] = biological target: Torsin-1A (Homo sapiens) (UniProt O14656); assay: small-molecule binders of mutant TOR1A in lysate, primary screen, cell lysate, small-molecule microarray, COS7 lysate, 635/667 nm fluorescence (AID 1150); settings: COS7 hTOR1A mutant lysate, 635 nm fluorescence, higher = more signal;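 further: score pools 667 nm emission and signal to noise measuring lysate protein binding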
[10] = system: Sonic hedgehog protein (Shh); assay: small-molecule binders of Shh protein, primary screen, biochemical, small-molecule microarray, 635/667 nm fluorescence (AID 1151); settings: small-molecule microarray binding, 635 nm fluorescence; higher = more signal;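 further: Shh protein binding to compounds spotted on small-molecule microarray slides; score combines spot fluorescence intensity with signal-to-noise across triplicate slides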
[11] = E. coli DRC41 culture turbidity changes, primary screen, E. coli filamentation inducer project, strain DRC41, OD650, 48 h (AID 1152);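 further: E. coli MC1000 strain DRC41 lacking acrAB efflux pump and sulA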; settings: E. coli DRC41 (acrAB sulA), higher = more signal, called active from +8 up or from −8 down
[12] = small-molecule binders of probe aLefty1, primary screen, biochemical, small-molecule microarray, 635/667 nm fluorescence (AID 1153); settings: higher = more signal;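 further: score merges spot fluorescence with signal-to-noise ratio from the scanned slide images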
[13] = PSAC antagonists in infected red cells, primary screen, cell-based, P. falciparum Indochina, OD700, 1 h (AID 1154); settings: P. falciparum Indochina infected RBC osmotic lysis, higher = more signal, called active from +8 up or from −8 down
[14] = PSAC antagonists in infected red cells, primary screen, cell-based, P. falciparum Indochina, OD700, 2 h (AID 1155);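 further: lysis reports solute entry through the parasite surface anion channel PSAC; channel blockers reduce lysis of infected cells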; settings: P. falciparum Indochina infected erythrocytes, osmotic lysis OD700; higher = more signal, called active from +8 up or from −8 down
[15] = osmotic lysis modulators in infected erythrocytes, primary screen, PSAC antagonist project, cell-based, P. falciparum Indochina, OD700, 3 h (AID 1156); settings: higher = more signal, called active from +8 up or from −8 down
[16] = PSAC antagonists in infected red cells, primary screen, cell-based, P. falciparum Indochina, OD700, 18 h (AID 1157); settings: P. falciparum Indochina infected erythrocytes, osmotic lysis OD700, 18 h; higher = more signal, called active from +8 up or from −8 down
[17] = modulators of S6 phosphorylation in cells, primary screen, cell-based, A549, cytoblot, luminescence, serum-stimulated (AID 1158); settings: A549 phospho-S6 cytoblot, 5 h, higher = more signal;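 further: serum-stimulated A549 lung adenocarcinoma cells; signal is phosphorylated S6 detected by cytoblot immunostaining with HRP secondary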
[18] = biological target: NADPH oxidase 2 (Homo sapiens) (UniProt P04839); assay: NOX2-dependent H2O2 signal modulators, primary screen, NOX inhibitor project, cell-based, HEK293-NOX2, PMA-stimulated, Amplex Red fluorescence (AID 1159); settings: 45 min, higher = more signal, called active from +8 up or from −8 down; further: test concentration not given here
[19] = biological target: NADPH oxidase 4 (Homo sapiens) (UniProt Q9NPH5); assay: NOX4-dependent H2O2 signal modulators, primary screen, NOX inhibitor project, cell-based, HEK293-NOX4, tetracycline-induced, Amplex Red fluorescence (AID 1160); settings: 45 min, higher = more signal, called active from +8 up or from −8 down
[20] = biological target: NADPH oxidase 5 (Homo sapiens) (UniProt Q96PH1); assay: NOX5-dependent H2O2 signal modulators, primary screen, NOX inhibitor project, cell-based, HEK293-NOX5, Amplex Red fluorescence (AID 1161); settings: HEK293-NOX5, ionomycin, 45 min, higher = more signal
Chain of NADPH oxidase 5 (Homo sapiens) (Q96PH1 whole entry, looked up): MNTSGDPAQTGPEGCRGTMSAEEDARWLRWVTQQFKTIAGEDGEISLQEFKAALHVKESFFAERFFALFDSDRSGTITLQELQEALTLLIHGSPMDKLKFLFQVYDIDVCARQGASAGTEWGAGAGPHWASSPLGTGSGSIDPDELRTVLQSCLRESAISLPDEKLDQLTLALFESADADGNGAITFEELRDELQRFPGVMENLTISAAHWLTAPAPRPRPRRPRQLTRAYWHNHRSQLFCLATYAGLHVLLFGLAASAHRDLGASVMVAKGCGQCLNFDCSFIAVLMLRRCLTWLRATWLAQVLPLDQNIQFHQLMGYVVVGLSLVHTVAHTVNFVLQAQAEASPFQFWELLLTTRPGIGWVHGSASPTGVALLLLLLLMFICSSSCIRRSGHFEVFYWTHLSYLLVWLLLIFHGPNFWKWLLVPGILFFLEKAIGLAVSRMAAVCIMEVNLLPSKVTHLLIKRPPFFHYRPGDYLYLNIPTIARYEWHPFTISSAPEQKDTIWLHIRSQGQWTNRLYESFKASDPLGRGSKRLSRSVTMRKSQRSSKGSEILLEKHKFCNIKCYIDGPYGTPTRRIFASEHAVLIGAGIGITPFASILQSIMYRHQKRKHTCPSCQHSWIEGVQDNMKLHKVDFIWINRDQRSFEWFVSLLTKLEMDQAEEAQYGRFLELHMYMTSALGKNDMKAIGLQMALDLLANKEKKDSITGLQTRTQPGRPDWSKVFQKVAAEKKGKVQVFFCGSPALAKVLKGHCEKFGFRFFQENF

Chain of Streptavidin (Streptomyces avidinii) (P22629 whole entry, looked up): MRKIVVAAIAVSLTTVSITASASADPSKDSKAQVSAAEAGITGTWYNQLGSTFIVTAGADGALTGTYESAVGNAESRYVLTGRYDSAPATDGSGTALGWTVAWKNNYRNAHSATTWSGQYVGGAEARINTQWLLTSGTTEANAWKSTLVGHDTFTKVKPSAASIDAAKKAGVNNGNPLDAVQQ
Chain of NADPH oxidase 4 (Homo sapiens) (Q9NPH5 whole entry, looked up): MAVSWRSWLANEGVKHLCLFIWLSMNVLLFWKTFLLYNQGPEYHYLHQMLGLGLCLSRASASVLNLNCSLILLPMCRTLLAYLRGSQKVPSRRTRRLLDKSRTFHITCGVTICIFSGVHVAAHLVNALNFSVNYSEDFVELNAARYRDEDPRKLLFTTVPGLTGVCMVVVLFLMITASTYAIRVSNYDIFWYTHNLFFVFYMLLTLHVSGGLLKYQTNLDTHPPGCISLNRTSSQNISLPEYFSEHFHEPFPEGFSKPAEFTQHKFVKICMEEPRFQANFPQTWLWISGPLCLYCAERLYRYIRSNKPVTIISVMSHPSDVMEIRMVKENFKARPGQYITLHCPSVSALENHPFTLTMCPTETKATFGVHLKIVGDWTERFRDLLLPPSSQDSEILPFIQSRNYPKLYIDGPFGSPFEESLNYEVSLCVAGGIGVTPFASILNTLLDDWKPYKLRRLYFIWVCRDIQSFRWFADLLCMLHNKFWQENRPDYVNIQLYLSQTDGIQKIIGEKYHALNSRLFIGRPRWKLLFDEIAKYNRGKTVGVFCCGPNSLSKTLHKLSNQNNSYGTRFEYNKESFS
Chain of NADPH oxidase 2 (Homo sapiens) (P04839 whole entry, looked up): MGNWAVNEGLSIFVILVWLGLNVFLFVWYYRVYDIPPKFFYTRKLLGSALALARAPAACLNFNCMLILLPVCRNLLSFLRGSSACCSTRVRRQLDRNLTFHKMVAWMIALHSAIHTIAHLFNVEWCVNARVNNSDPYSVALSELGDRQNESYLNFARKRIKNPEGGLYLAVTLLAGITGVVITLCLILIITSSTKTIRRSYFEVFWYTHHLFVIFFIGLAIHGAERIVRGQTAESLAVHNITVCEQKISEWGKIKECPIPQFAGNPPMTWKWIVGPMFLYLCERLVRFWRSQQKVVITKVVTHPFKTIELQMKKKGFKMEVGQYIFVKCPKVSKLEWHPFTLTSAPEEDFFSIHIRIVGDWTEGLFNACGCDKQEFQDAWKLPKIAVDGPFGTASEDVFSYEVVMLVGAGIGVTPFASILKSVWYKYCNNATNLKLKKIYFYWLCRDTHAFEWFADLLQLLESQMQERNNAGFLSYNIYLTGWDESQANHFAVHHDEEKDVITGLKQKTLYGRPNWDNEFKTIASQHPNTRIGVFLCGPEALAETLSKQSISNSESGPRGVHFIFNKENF
Chain of Torsin-1A (Homo sapiens) (O14656 whole entry, looked up): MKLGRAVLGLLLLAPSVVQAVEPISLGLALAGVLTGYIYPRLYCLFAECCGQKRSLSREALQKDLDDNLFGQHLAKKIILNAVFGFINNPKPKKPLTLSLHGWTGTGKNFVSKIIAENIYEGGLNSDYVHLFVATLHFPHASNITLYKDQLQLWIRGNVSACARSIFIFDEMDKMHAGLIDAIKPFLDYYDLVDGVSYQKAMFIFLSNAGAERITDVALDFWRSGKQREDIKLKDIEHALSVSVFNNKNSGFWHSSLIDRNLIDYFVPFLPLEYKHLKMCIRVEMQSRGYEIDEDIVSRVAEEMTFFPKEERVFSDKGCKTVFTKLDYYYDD

Compound | composite z-score [1] | z-score [2] | z-score [3] | z-score [4] | z-score [5] | composite z-score [6] | composite z-score [7] | composite z-score (Torsin-1A (Homo sapiens) [8]) | composite z-score (Torsin-1A (Homo sapiens) [9]) | composite z-score [10] | z-score [11] | composite z-score [12] | z-score [13] | z-score [14] | z-score [15] | z-score [16] | z-score [17] | z-score [18] | z-score [19] | z-score [20]
C=CCN(C(=O)C1N(c2c(Cl)cccc2CO)C(=O)C2C(C(=O)O)C3C=CC21O3)c1ccc(OC)cc1 (stereo not given) | -0.898 and -0.782 | -0.443 (inactive) and -0.172 (inactive) | -0.927 (inactive) and -0.513 (inactive) | -0.623 (inactive) and 0.0645 (inactive) | -0.297 (inactive) and -0.684 (inactive) | -1 and -1.55 | -0.874 and -0.379 | -2.69 and -1.75 | -1.94 and -1.61 | -1.22 and -0.893 | 0.971 (inactive) and 2.55 (inactive) | -1.1 and -0.253 | 2.56 (inactive) and -0.975 (inactive) | 0.516 (inactive) and -1.35 (inactive) | 0.336 (inactive) and -0.988 (inactive) | 0.287 (inactive) and -1.34 (inactive) | -0.403 and 1.78 | 0.868 (inactive) and -0.148 (inactive) | -0.286 (inactive) and -0.651 (inactive) | -0.136 and 0.192
CC(C)[Si]1(C(C)C)OCc2cc(C3CC3)nc(CCc3ccccc3)c21 | -0.106 and 0.243 | 0.412 (inactive) and -0.432 (inactive) | -0.37 (inactive) and 0.125 (inactive) | 0.0035 (inactive) and 0.148 (inactive) | -0.271 (inactive) and -0.0043 (inactive) | 0.0746 and 0.209 | -0.0986 and -0.205 | -0.483 and 0.207 | -1.29 and 0.401 | -0.447 and 0.221 | -0.102 (inactive) and -0.904 (inactive) | 0.111 and -0.235 | 0.922 (inactive) and 0.437 (inactive) | 0.742 (inactive) and 0.438 (inactive) | -0.416 (inactive) and -0.978 (inactive) | 0.309 (inactive) and -0.401 (inactive) | -0.295 and -0.326 | 2.57 (inactive) and -0.368 (inactive) | 1.14 (inactive) and 1.35 (inactive) | -0.319 and -2.87
C[N+](C)(C)CCCCCCNC(=O)[C@H]1C[C@H]2C(=O)N[C@@H](CCCC[N+](C)(C)C)C(=O)N2[C@H]1c1ccc(O)cc1 | 0.0916 and 0.169 | -2.26 (inactive) and 0.0462 (inactive) | -0.978 (inactive) and -0.491 (inactive) | -1.22 (inactive) and 0.423 (inactive) | 0.188 (inactive) and -0.798 (inactive) | -0.52 and -0.486 | -0.131 and -0.0313 | -0.0883 and -0.172 | 0.0293 and -0.103 | 1.14 and 1.93 | 0.167 (inactive) and 0.234 (inactive) | -0.0523 and -0.127 | 0.453 (inactive) and 0.892 (inactive) | -1.12 (inactive) and 0.591 (inactive) | -1.11 (inactive) and -2.09 (inactive) | -1.46 (inactive) and 0.0065 (inactive) | 0.0304 and -0.109 | -1.5 (inactive) and 0.235 (inactive) | -0.479 (inactive) and 0.249 (inactive) | -3.22 and 0.0348
CCN1C(=O)[C@H]2[C@H]3[C@H](O)[C@H](O)CC(=NOC[C@@H](O)COCc4ccco4)[C@@H]3CC[C@H]2C1=O | 0.0867 and 0.192 | 0.343 (inactive) and 0.422 (inactive) | -1.34 (inactive) and -0.00909 (inactive) | -0.746 (inactive) and 1.6 (inactive) | 0.463 (inactive) and 0.503 (inactive) | -0.503 and -0.321 | -0.324 and -0.15 | 3.48 and 0.374 | 3.12 and 0.272 | 2.1 and 1.78 | -0.423 (inactive) and -0.268 (inactive) | -0.0877 and -0.101 | -0.0538 (inactive) and 1.03 (inactive) | -0.0403 (inactive) and 0.0127 (inactive) | -0.534 (inactive) and 1.78 (inactive) | -0.21 (inactive) and 0.464 (inactive) | 0.485 and 0.312 | -0.535 (inactive) and 0.394 (inactive) | -1.86 (inactive) and -0.599 (inactive) | -0.844 and -0.174
CO[C@@H]1C=CCC(=O)N2CCC[C@H]2C(=O)OC[C@H](C)C(=O)OC[C@H]1C | -0.0492 | 0.0002 (inactive) | -0.789 (inactive) | -0.113 (inactive) | -0.192 (inactive) | -0.69 | -0.186 | 0.772 | 1.63 | 1.64 | 0.813 (inactive) | -0.0536 | -0.393 (inactive) | -0.25 (inactive) | -0.355 (inactive) | 0.0084 (inactive) | 0.0533 | -0.773 (inactive) | 0.208 (inactive) | 0.221
